# Assay outcomes from PubChem BioAssay.
# FBPA coupling cs: counter-screen for Giardia aldolase inhibitors: coupling enzyme system; coupling enzyme system counterscreen, AmpLite Red fluorescence; activity change, negative = inhibition, % at 58.2 µM, hits read low; hit rate 0.67% among 290,000; AID 2472; in the data active = activity change below about -30%
#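 Counterscreen of the coupled detection system alone, without aldolase: glyceraldehyde-3-phosphate coupling enzymes plus AmpLite Red readout. Compounds at 57.5 uM final, 10 min RT preincubation, 20 min RT reaction, fluorescence 525/598 nm.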
# Giardia killer: Giardia lamblia killing; hit rate 0.15% among 340,000; Giardia lamblia trophozoite viability; activity change, % at 7.66 µM, hits read low; in the data active = activity change below about -80%; inconclusive = between about -30% and that limit;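 also: parasites exposed to compound for two days anaerobically before the ATP read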
#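 Luminescence from cellular ATP indicates surviving trophozoites (100 cells/well) following 48 hrs anaerobic compound treatment at 37 deg C; signal develops 15-30 min at room temperature.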
# ELG1 repair inh: blocks ELG1-dependent DNA repair in HEK293T cells | HEK293T ELG1-luciferase reporter, luminescence, 16 h; DNA damage induced by 5-fluorouridine | Potency, µM (series often up to 46.1 µM), without a hit: at the highest dose activity change, negative = inhibition, usual class: inhibitors | hit rate 2.3% among 330,000 | AID 504467; also: potency is read from the fitted curve at half-maximal effect; nearly all actives have a fitted effect of over 55% in size
#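 Step one: seed 2,000 cells per well. Step two: pin-transfer compound or DMSO alongside 5-fluorouridine. Step three: incubate 16 hr, 37 °C, 5% CO2. Step four: add ONE-Glo, wait 30 min, read luminescence.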
# Sfp inh: inhibitors of Bacillus subtilis Sfp phosphopantetheinyl transferase. Q9F4F7. Biochemical Sfp PPTase activity, qHTS. Potency, µM, inactives show largest response in the series, negative = inhibition, most hits filed as inhibitors. hit rate 3.5% among 310,000. AID 1490;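 also: the enzyme is Sfp with the accession as filed and its product quenches rhodamine fluorescence; potency is read from the fitted curve at half-maximal effect; 0% = enzyme reaction without inhibitor and -100% = no enzyme wells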
#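 Fluorescence-quenching assay with 15 nM Sfp, 5 uM rhodamine-CoA and 12.5 uM BHQ-2-labelled ybbR peptide in pH 7.6 Hepes/MgCl2 buffer. Enzyme was pre-incubated with compound for 15 min at room temperature. Rate was taken from the 30-min fluorescence change (525/598 nm).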
# Numbers without * were called inactive; ? = inconclusive; / = no result given. A selection: hits, their analogues and other compounds. The true share with any hit is near 5.5%. Unless noted, calls follow the shape of the dose curve; as a rule, active = well fitted curve in the direction sought with a large enough effect; inconclusive = small, poorly fitted or top-dose-only effect, or another doubt; inactive = no such curve, though single readings can be large; an effect the other way counts as inactive or inconclusive. Unless noted, % is scaled to controls: 0 for no effect and ±100 for the full control effect.
SMILES,FBPA coupling cs,Giardia killer,ELG1 repair inh,Sfp inh
CC(OC(=O)CC1Sc2ccccc2NC1=O)C(=O)NC1CCCC1 (stereo not given),-1.9,25.4,-2.6%,-12.0%
COc1ccc(CN(C(=O)CSc2nnc(-c3c[nH]c4ccccc34)o2)c2ccc(F)cc2)cc1OC,2.0,5.3,5.17µM*,-0.4%
CN1/C(=C/C(=O)c2cccs2)Sc2ccccc21,-21.0,/,?,-12.9%
COc1ccc(CCN2CC(C(=O)OCC(=O)Nc3c(C)nn(-c4ccccc4)c3C)CC2=O)cc1OC (stereo not given),/,9.5,13.7%,/
Cc1cc(-c2nnc(SCC(=O)Nc3cccc(Cl)c3)n2N)n[nH]1,/,-4.4,5.4%,3.5%
CS(=O)(=O)Nc1cccc(-c2nc(Nc3ccncc3)c3ccccc3n2)c1,3.1,/,/,8.5%
COC(=O)c1ccccc1NC(=O)CN1CCN(c2ccccn2)CC1,-5.0,-14.2,-3.9%,19.7%
COc1ccccc1-c1cc(C(=O)N2CCOCC2)no1,0.0,4.5,?,16.6%
CCOc1ccccc1NC(=O)/C(C#N)=C/c1c(C)nn(-c2ccccc2)c1Cl,-2.5,2.4,-18.8%,11.9%
Cc1ccccc1NC(=S)N1CCN(Cc2ccc3c(c2)OCO3)CC1,3.6,12.6,-10.0%,12.9%
CSc1ccc(CN(C)CCc2ccccn2)cc1,1.2,-0.9,3.5%,50.1µM*
c1ccc(C2=NNC(c3ccccn3)=NN2)nc1,-21.1,-18.6,?,12.6µM*
O=C(Nc1ccc2nc(-c3ccco3)c(-c3ccco3)nc2c1)NC1CC1,-37.2*,-13.9,?,5.01µM*
c1csc(-c2noc(COc3ccc4c(c3)CCCC4)n2)c1,-0.7,3.3,?,44.7µM*
COc1cccc(CN2CC(C(=O)NCc3ccc(C)o3)CCC2=O)c1 (stereo not given),0.4,23.2,15.4%,-28.7%
Cc1cccc(N/N=C/c2ccc(O)c(O)c2O)c1,-68.5*,6.9,?,3.55µM*
CCC(SC1=NCCS1)C(=O)Nc1nnc(-c2ccccc2OC)s1 (stereo not given),-3.0,-9.1,18.4µM*,8.2%
Cc1ccc(Cn2c(=N)n(CC(O)COc3ccccc3)c3ccccc32)cc1 (stereo not given),1.5,-18.9,?,22.4µM*
O=C(COC(=O)C1CC2CCCC(C1)C2=O)Nc1cccc(F)c1 (stereo not given),/,0.6,10.4%,/
O=[N+]([O-])c1nn(-c2ccc3c(c2)OCCO3)n(O)c1=NCc1ccc(F)cc1,1.6,?,?,-0.9%
CC(C)N(C(=O)CSc1nnc(C2CC2)n1C1CC1)c1ccccc1,/,7.2,7.5%,/
O=C(c1ccc([N+](=O)[O-])o1)N1CCN(c2nc3ccc(F)cc3s2)CC1,/,-88.8*,?,/
O=C(O)c1ccc(-c2ccc(/C=C3\NC(=O)N(Cc4ccc(Cl)cc4)C3=O)o2)cc1Cl,6.6,51.2,3.8%,20µM*
CCCCC(=O)NNC(=S)NC(=O)c1ccc(C)cc1,0.3,-4.4,-13.1%,?
Cc1cccc2[nH]c3c(N4CC=C(c5ccc(F)cc5)CC4)ncnc3c12,3.5,0.6,11.6µM*,10.8%
SMILES,FBPA coupling cs,Giardia killer,ELG1 repair inh,Sfp inh
Cc1nn(C)c(C)c1/C=C(/C(=O)C(C)(C)C)n1cncn1,-0.4,12.0,?,8.9%
O=C(CCC(=O)Nc1ccc(Cl)cc1Cl)N/N=C/c1ccc([N+](=O)[O-])o1,-15.8,-82.0*,?,16.2%
Cc1cc2c(cc1S(=O)(=O)N1CCN(c3cccc(C)c3C)CC1)OCC(=O)N2,-1.5,-16.4,?,-6.3%
COc1ccc(CCNC(=O)CSc2ccc(-c3ccco3)nn2)cc1,-4.9,14.4,5.0%,-61.0%
Cc1ccc(N2CCN(/N=C/c3cccnc3)CC2)cc1,-0.5,7.2,?,7.7%
C=CCN1C(=O)/C(=C/c2ccc(O)c(OC)c2)S/C1=N/c1nccs1,3.6,4.8,23.1µM*,7.4%
COc1ccc(CCNC(=O)c2cc3c(cc2Cl)N2CCCCCC2=NS3(=O)=O)cc1,/,-5.7,0.4%,/
COc1cccc(OC)c1C(=O)Nc1c(C)n(C)n(-c2ccccc2)c1=O,1.2,5.9,-9.6%,18.0%
CCCN1C(=O)S/C(=C/c2ccc(N3CCOCC3)o2)C1=O,-48.2*,11.9,?,1.26µM*
O=C(CN1C2CCCC1CC(NC(=O)C1CCCCC1)C2)NCc1ccc(F)cc1 (stereo not given),7.5,-4.4,11.6µM*,10.5%
O=C(Oc1c(CN2CCOCC2)cc(Cl)c2cccnc12)c1ccccc1F,-12.3,16.1,10.3µM*,13.2%
Cc1cc(C)c2c(=O)[nH]c(SCC(=O)c3ccc(C)c(C)c3)nc2n1,3.2,-1.5,-6.0%,56.2µM*
O=c1oc2ccccc2cc1-c1nc2c(s1)CCc1ccccc1-2,-81.1*,3.1,29.8%,7.94µM*
COc1cc(C2NC(=O)N(C)C(C)=C2C(=O)OCc2ccccc2)cc(Br)c1O (stereo not given),-1.0,-14.3,-4.6%,3.5%
Cc1ccc2[nH]c(=O)c(CN(Cc3ccccc3)Cc3nnnn3C3CCCC3)cc2c1,-1.3,-2.6,?,39.8µM*
COc1ccc2nc(NC(=O)c3ccc(F)cc3)sc2c1,4.1,10.3,?,19.8%
CCOC(=O)C(=CNc1cc(Cl)c(-c2ccco2)c(Cl)c1)C(=O)OCC,-3.5,37.5,20.6µM*,-27.6%
O=C1OC2(c3ccccc31)c1cc(I)c(O)c(I)c1Oc1c2cc(I)c(O)c1I,-8.8,/,-20.5%,14.1µM*
CC(C)c1ccc(N2C(=O)CC(Sc3ncn[nH]3)C2=O)cc1 (stereo not given),4.8,-2.7,-5.8%,56.2µM*
Cc1ccc(S(=O)(=O)c2c(N)n(Cc3ccco3)c3nc4ccccc4nc23)cc1C,-11.0,9.3,-17.3%,35.5µM*
O=C1ON=C(c2ccccc2)/C1=C/c1ccc(-c2ccccc2[N+](=O)[O-])o1,-7.2,0.7,?,?
COc1cc(/C=C2\SC(=S)N(CCC(=O)NCCc3ccccc3)C2=O)cc(OC)c1OC,0.3,7.6,0.7%,-21.0%
Cc1ccc(S(=O)(=O)NNc2ccccc2)cc1,-13.2,-0.9,12.4%,31.6µM*
CCCOc1ccccc1C1NC(=O)NC(C)=C1C(=O)OCc1ccccc1 (stereo not given),-11.9,6.8,16.4µM*,4.1%
O=c1[nH]c(SCc2cccc(Cl)c2)nc2[nH]ncc12,0.8,8.5,?,21.3%
SMILES,FBPA coupling cs,Giardia killer,ELG1 repair inh,Sfp inh
CCOc1ccc(NC(=O)C2CCCN(S(=O)(=O)c3cccc4nsnc34)C2)cc1 (stereo not given),0.9,20.0,23.1µM*,8.7%
COc1ccc(-n2nc(C(=O)NCC(=O)Nc3cc(OC)ccc3OC)c3ccccc3c2=O)cc1,0.2,-1.2,13µM*,3.3%
COc1ccc(S(=O)(=O)N(CCC(=O)O)Cc2ccccc2)cc1,12.2,-9.7,4.2%,27.4%
Cc1ccc(N=Cc2cc3c(cc2[N+](=O)[O-])OCO3)cc1[N+](=O)[O-],/,-18.6,/,/
COc1cc(C(=O)NCCCNc2nc3cc(C)c(C)cc3cc2C#N)cc(OC)c1OC,-1.6,-3.4,?,79.4µM*
COc1ccc(NC(=O)CSc2nnc(-c3ccco3)c(-c3ccco3)n2)cc1OC,-11.7,20.3,?,35.5µM*
